Data published in PubChem BioAssay AID1159580 (chemical genetic matrix, 2015).
The campaign covered roughly 5,500 compounds. About 2,000 (36%) were called active. About 18% were inconclusive and are not listed. Some of the results follow. Values without a mark were called inactive. Rule as the data show it: active = normalized growth mostly below about 0.91 (no sharp cut-off); inconclusive = no clear call, values can overlap the other calls; inactive = mostly above about 0.92.

Assay: chemical genetic growth profiling, strain panel (AID 1159580);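 also: tested at 20 µM; growth read once vehicle control cultures reached saturation at 30 °C; 1 = growth at the plate median or of vehicle wells; lower values mean less growth of the strain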
Conditions: S. cerevisiae deletion strains, growth OD
[1] = locus YHR030C, strain SLT2, active compounds read low

Cc1onc(-c2ccccc2)c1-c1nc(CSc2ccc(C(F)(F)F)cn2)no1
normalized growth (locus YAL013W, strain DEP1, active compounds read low): 1.03
normalized growth (locus YBR229C, strain ROT2, active compounds read low): 0.973
normalized growth (locus YCL061C, strain MRC1, active compounds read low): 0.991
normalized growth (locus YDL101C, strain DUN1, active compounds read low): 0.968
normalized growth (locus YDR150W, strain NUM1, active compounds read low): 1.02
normalized growth (locus YEL061C, strain CIN8, active compounds read low): 0.975
normalized growth (locus YGR078C, strain PAC10, active compounds read low): 1
normalized growth [1]: 0.818
normalized growth (locus YHR087W, strain rtc3, active compounds read low): 0.984
normalized growth (locus YJL187C, strain SWE1, active compounds read low): 0.977
normalized growth (locus YJR043C, strain POL32, active compounds read low): 0.957
normalized growth (locus YJR075W, strain HOC1, active compounds read low): 0.995
normalized growth (locus YLR039C, strain RIC1, active compounds read low): 0.947
normalized growth (locus YLR058C, strain SHM2 (second series), active compounds read low): 0.957
normalized growth (locus YLR085C, strain ARP6, active compounds read low): 1.06
normalized growth (locus YLR262C, strain YPT6, active compounds read low): 0.93
normalized growth (locus YML094W, strain GIM5, active compounds read low): 1.02
normalized growth (locus YMR219W, strain ESC1, active compounds read low): 0.975
normalized growth (locus YMR263W, strain SAP30, active compounds read low): 0.971
normalized growth (locus YMR307W, strain GAS1, active compounds read low): 1.02
normalized growth (locus YNL153C, strain GIM3, active compounds read low): 1.02
normalized growth (locus YNL298W, strain CLA4 (second series), active compounds read low): 1.02
normalized growth (locus YNL322C, strain KRE1, active compounds read low): 0.964
normalized growth (locus YNR030W, strain Alg12, active compounds read low): 1.01
normalized growth (locus YOL006C, strain TOP1, active compounds read low): 0.946
normalized growth (locus YPL055C, strain LGE1, active compounds read low): 1.06
normalized growth (locus YPL241C, strain CIN2, active compounds read low): 0.93
normalized growth (locus YPR135W, strain CTF4, active compounds read low): 1.33

Cc1onc(-c2ccccc2)c1C(=O)Sc1ccc(C(F)(F)F)cn1
normalized growth (locus YAR019C, strain CDC15, active compounds read low): 0.941
normalized growth (locus YBL105C, strain PKC1, active compounds read low): 0.961
normalized growth (locus YBR135W, strain CKS1, active compounds read low): 0.965
normalized growth (locus YBR136W, strain MEC1, active compounds read low): 0.955
normalized growth (locus YBR160W, strain CDC28, active compounds read low): 0.967
normalized growth (locus YDL017W, strain CDC7, active compounds read low): 0.967
normalized growth (locus YDL028C, strain MPS1, active compounds read low): 0.958
normalized growth (locus YDL108W, strain KIN28, active compounds read low): 0.974
normalized growth (locus YDL132W, strain cdc53, active compounds read low): 0.951
normalized growth (locus YDL214C, strain PRR2, active compounds read low): 0.217 (active)
normalized growth (locus YDR052C, strain DBF4, active compounds read low): 0.977
normalized growth (locus YDR054C, strain cdc34, active compounds read low): 0.937
normalized growth (locus YDR226W, strain ADK1, active compounds read low): 0.963
normalized growth (locus YDR477W, strain SNF1, active compounds read low): 0.187 (active)
normalized growth (locus YER123W, strain YCK3, active compounds read low): 0.465 (active)
normalized growth (locus YER133W, strain GLC7, active compounds read low): 0.249 (active)
normalized growth (locus YFL009W, strain cdc4, active compounds read low): 0.951
normalized growth (locus YFL029C, strain CAK1, active compounds read low): 0.949
normalized growth (locus YFR003C, strain YPI1, active compounds read low): 0.971
normalized growth (locus YFR019W, strain FAB1, active compounds read low): 0.739 (active)
normalized growth (locus YFR028C, strain CDC14, active compounds read low): 0.968
normalized growth (locus YGR040W, strain KSS1, active compounds read low): 0.227 (active)
normalized growth (locus YGR052W, strain FMP48, active compounds read low): 0.242 (active)
normalized growth (locus YGR092W, strain DBF2, active compounds read low): 0.799
normalized growth [1]: 0.317 (active)
normalized growth (locus YHR079C, strain IRE1, active compounds read low): 0.712
normalized growth (locus YHR082C, strain KSP1, active compounds read low): 0.256 (active)
normalized growth (locus YHR205W, strain SCH9, active compounds read low): 0.343 (active)
normalized growth (locus YIL147C, strain SLN1, active compounds read low): 0.955
normalized growth (locus YJL095W, strain BCK1, active compounds read low): 0.424 (active)
normalized growth (locus YJR016C, strain ILV3, active compounds read low): 0.973
normalized growth (locus YJR066W, strain TOR1 (second series), active compounds read low): 0.343 (active)
normalized growth (locus YJR066W, strain TOR1, active compounds read low): 0.283 (active)
normalized growth (locus YKL048C, strain ELM1, active compounds read low): 0.933
normalized growth (locus YKL101W, strain HSL1, active compounds read low): 0.817
normalized growth (locus YKL193C, strain SDS22, active compounds read low): 0.952
normalized growth (locus YKL203C, strain TOR2, active compounds read low): 0.53 (active)
normalized growth (locus YLR113W, strain HOG1, active compounds read low): 0.184 (active)
normalized growth (locus YLR133W, strain CKI1, active compounds read low): 0.749
normalized growth (locus YML070W, strain DAK1, active compounds read low): 0.587 (active)
normalized growth (locus YMR001C, strain CDC5, active compounds read low): 0.952
normalized growth (locus YMR205C, strain PFK2 (second series), active compounds read low): 0.882
normalized growth (locus YMR277W, strain FCP1, active compounds read low): 0.943
normalized growth (locus YNL006W, strain LST8, active compounds read low): 0.979
normalized growth (locus YNL020C, strain ARK1, active compounds read low): 0.874
normalized growth (locus YNL161W, strain CBK1, active compounds read low): 0.951
normalized growth (locus YNL183C, strain NPR1, active compounds read low): 0.106 (active)
normalized growth (locus YNL207W, strain RIO2, active compounds read low): 0.961
normalized growth (locus YNL222W, strain SSU72, active compounds read low): 0.918
normalized growth (locus YNL307C, strain MCK1 (second series), active compounds read low): 0.683
normalized growth (locus YOL078W, strain AVO1, active compounds read low): 0.948
normalized growth (locus YOL136C, strain PFK27, active compounds read low): 0.583 (active)
normalized growth (locus YOR061W, strain CKA2, active compounds read low): 0.765
normalized growth (locus YOR119C, strain RIO1, active compounds read low): 0.471 (active)
normalized growth (locus YOR231W, strain MKK1, active compounds read low): 0.732
normalized growth (locus YOR329C, strain SCD5, active compounds read low): 0.96
normalized growth (locus YPL153C, strain RAD53, active compounds read low): 0.661
normalized growth (locus YPL209C, strain IPL1, active compounds read low): 0.961
normalized growth (locus YPL256C, strain CLN2, active compounds read low): 0.209 (active)
normalized growth (locus YPR025C, strain CCL1, active compounds read low): 0.954
normalized growth (locus YPR106W, strain ISR1, active compounds read low): 0.939
normalized growth (locus YPR111W, strain DBF20, active compounds read low): 0.946
normalized growth (strain NNK1, active compounds read low): 0.963
normalized growth (strain TSCII, active compounds read low): 0.937
